Compound activity from PubChem BioAssay.
MPTP block: permeability transition pore inhibition; isolated mouse mitochondria, Ca2+ swelling absorbance, 30 min; inhibition, % at 10 µM; actives 1.4% (n = 360,000);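 active = inhibition of 50% or more, scaled per plate between neutral and stimulator controls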;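 note: 0% = DMSO wells given calcium and 100% = 1 mM EGTA wells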
pCIP destab: compounds decreasing mouse p/CIP protein stability; Q05BA5; F442A p/CIP-EGFP cells, EGFP fluorescence, 16 h; decrease of EGFP signal, % at 10 µM; actives 0.01% (n = 290,000); AID 1984;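 active = EGFP signal decrease of at least 30% at 10 µM or well 3 SD below plate mean, unless failing retest; inactive = the rest, including hits failing retest or dose response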
FAS TE block: blocks the thioesterase domain of human fatty acid synthase; P49327; recombinant FAS-TE, OMFH fluorogenic substrate, fluorescence endpoint; inhibition, % at 15 µM; actives 0.67% (n = 360,000);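 active = compounds whose normalised, plate-corrected inhibition of enzyme fluorescence in the single-dose primary screen is 50% or more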;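 note: 0% = DMSO with enzyme and 100% = substrate without enzyme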
NR3A LBD binder: modulates the human NR3A ligand-binding domain | NR3A LBD differential scanning fluorimetry, Tm shift; 0% = protein alone, 100% = glycine-bound protein | Tm shift relative to glycine control, % at 25 µM | actives 2.5% (n = 340,000) | AID 1259313;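 active = melting temperature shift of at least 10% of the positive control shift, at one fixed dose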
beta cell repl: MIN6 beta-cell proliferation induction. proliferation, % at 10 µM. AID 2380. actives 0.29% (n = 330,000). MIN6 cells proliferation, ATPlite luminescence, 48 h; cells starved in 0.2% serum; 100% = growth in 10% serum;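 active = compounds whose signal lies at least 3.5 SD above the mean of all wells on their plate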;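 note: 0% = DMSO-treated cells in low-serum medium and 100% = 10% serum control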
Starred values were filed as active, the others as inactive; · = no result shown. An excerpt weighted towards active compounds, which were near 4.1% of everything screened.

SMILES	MPTP block	pCIP destab	FAS TE block	NR3A LBD binder	beta cell repl
O=C(NNC(=O)c1cc2cc(OC(F)(F)F)ccc2[nH]1)c1ccc(Cl)cc1	2	-16	-2	14*	-2
CCCC(O)(c1ccc(OC)cc1)C(CN1CCOCC1)c1ccc(Cl)cc1 (stereo unspecified)	-2	-21	20	7	-3
COC(=O)c1cc(NS(=O)(=O)c2ccc(N3CCCCC3)c([N+](=O)[O-])c2)cc(C(=O)OC)c1	-8	-9	32	6	-3
O=c1/c(=C/c2ccccn2)sc2nc3ccccc3n12	-2	-40	-1	2	-3
CCCCN(C(=O)COC(=O)C1(c2ccccc2)CC1)c1c(N)n(CCC)c(=O)[nH]c1=O	-2	·	-4	·	·
COC(=O)C1=C(C)NC(C)=C(C(=O)OC)C1C(=O)OCC(=O)NC1CCCCC1C (stereo unspecified)	-2	·	-1	·	·
CSC1=NC2(CC(c3ccccc3)Oc3cc(O)ccc32)CC(C)(C)N1 (stereo unspecified)	4	-16	-1	11*	-4
Cc1ccccc1S(=O)(=O)N1CCN(c2ccc3c(c2)C2CC3CCN2C(=O)OCc2ccccc2)CC1 (stereo unspecified)	0	·	29	·	·
NC(=O)COc1ccc(S(=O)(=O)N2CCCC2)cc1	0	·	-4	·	·
COc1cc(NC(=O)c2ccc(OC)c([N+](=O)[O-])c2)ccc1NC(=O)c1cccs1	2	-4	-9	38*	0
O=C(NC1CCCCC1)C(c1ccc2ncccc2c1)N(Cc1cccs1)C(=O)c1cccs1 (stereo unspecified)	0	-24	12	14*	1
NS(=O)(=O)c1cccc(NC(=O)c2ccc(NS(=O)(=O)c3cccc([N+](=O)[O-])c3)cc2)c1	1	·	-4	30*	-1
COc1ccc(Cl)cc1NC(=O)c1noc2c1CCCC2	2	1	5	-1	7.6*
Cc1ccc(-c2nn(-c3ccccc3)cc2C=C2C(=O)CC(C)(C)CC2=O)cc1	2	1	-5	8	-5
Cc1ccc(SC(C)C(=O)N2CCCC2)cc1 (stereo unspecified)	0	-1	-11	12*	2
O=C(CNC(=O)c1ccccc1Cl)Nc1ccncc1	0	·	-6	2	-4
O=C(Cc1ccc(NC(=O)C2CCN(C(=O)C3CC3)CC2)cc1)Nc1cccc(C(=O)N2CCCCC2)c1	0	·	-8	-4	·
O=C(O)/C=C/c1cn(-c2ccccc2)nc1-c1ccc2c(c1)OCCO2	0	-5	-5	-3	-2
O=C(O)c1ccccc1NS(=O)(=O)c1ccc(NN=Cc2ccccc2F)c([N+](=O)[O-])c1	45	·	20	10*	-5
COc1cc(/C=N/NC(=O)c2cccc(C)c2)ccc1OCC(=O)Nc1ccccc1	-5	·	11	19*	-3
CCCc1cc(=O)[nH]c(Nc2ccc(O)cc2)n1	0	-2	-9	10*	-3
O=C(Nc1ccccc1)Nc1cccc(-c2cn3cccnc3n2)c1	-1	-8	0	13*	-2
CC1(C)C(=O)NCCN1C(=O)CCCC(=O)O	-1	-19	-3	0	-4
CCCCCCc1cc2cc(C(N)=O)c(=N)oc2cc1O	·	1	·	·	-6
Nc1ncnc2c1ccn2[C@H]1CN(Cc2ccc(Cl)cc2)C[C@@H](CO)O1	0	·	-5	·	·
SMILES	MPTP block	pCIP destab	FAS TE block	NR3A LBD binder	beta cell repl
COc1ccc(CN2CCC2(C)C(=O)NCc2ccc3c(c2)OCO3)c2ccccc12 (stereo unspecified)	1	·	21	·	·
Oc1ccc(-c2nnc(Nc3cccc(O)c3)c3ccccc23)cc1	3	-2	-3	13*	-1
CCC(CC)C(C(=O)NCc1ccccc1)N1CCN(C(=O)C2CCCO2)CC1 (stereo unspecified)	0	·	·	·	·
CN(C)c1ccc(C(=O)NCc2ccc3c(c2)CCO3)cc1	0	3	1	10*	-2
O=C(Nc1cccc(NC(=O)c2ccc(-c3ccc(Br)cc3)o2)c1)c1ccco1	15	-10	32	31*	-6
O=c1c2ccccc2nc(/C=C/c2c[nH]c3ccccc23)n1-c1ccc([N+](=O)[O-])cc1	3	9	-7	26*	0
COc1ccc(NS(=O)(=O)c2cc(NC(=O)c3cnc(C)cn3)ccc2N2CCCC2)cc1	1	-4	30	-2	-1
Cc1cccc([C@@H]2[C@@H]3C(=O)N(Cc4ccccc4)C(=O)[C@@H]3[C@]3(CC(C)C)C(=O)N(c4cccc(Br)c4)C(=O)N23)c1	1	-15	88*	-4	-6
N#C/C(=C\c1ccc(-c2ccc(F)cc2)o1)C(=O)Nc1nc(-c2cccs2)cs1	10	-2	-10	19*	-1
CC(=O)Nc1ccc2nc(NC(=O)c3ccc([N+](=O)[O-])s3)sc2c1	·	-5	·	·	-3
COc1ccc([C@H]2CC(=O)C=C(c3ccc4c(c3)OCCO4)C2)cc1	-1	·	9	-2	-2
CCOC(=O)c1ccc(NC(=O)c2ccc(NS(C)(=O)=O)cc2)cc1	0	-2	-8	16*	-2
CN(C(=O)COC(=O)COc1ccc2c(c1)CCC2)c1c(N)n(Cc2ccccc2)c(=O)[nH]c1=O	-1	·	-3	18*	1
O=C(Nc1ccc(Oc2ncnc3cc(Cl)ccc23)nc1)c1cccs1	3	-6	2	11*	-4
CSCCNC(=O)C1(C)CCN1C(=O)c1ccc(C(C)(C)C)cc1 (stereo unspecified)	1	·	-4	·	·
COCc1cc(C)nc(Sc2nc3c(c(=O)n(C)c(=O)n3C)n2C)c1C#N	1	3	-8	0	-3
CN(Cc1ccccc1)C(=O)c1cccc(NC(=O)Cc2ccc(NC(=O)C3CCN(C(=O)CCc4ccccc4)CC3)cc2)c1	2	·	9	17*	·
O=C(O)CCCN1C(=O)/C(=C/c2ccc(-c3nc4ccccc4s3)o2)SC1=S	30	8	-1	26*	-2
Nc1ncnc2c1ncn2[C@@H]1O[C@H](CNCc2cccc(C#Cc3ccccc3)c2)[C@@H](O)[C@H]1O	6	·	-3	13*	·
CC12CCCc3c(O)cc(=O)n(c31)-c1ccccc12 (stereo unspecified)	-2	5	-14	21*	-2
Cc1cccc(-c2cnn(-c3ccccc3)c2N)c1	1	-15	-3	0	-3
COc1ccc(NC(=O)C(NS(=O)(=O)c2cccs2)C(C)C)cc1Cl (stereo unspecified)	1	-6	0	-2	1
CCCc1nc2ccc(C)cn2c1Cc1ccccc1C(F)(F)F	-4	·	15	·	·
Cc1ccc(SCCC(=O)Nc2ccccc2C(=O)NC(C)C)cc1	1	-13	14	14*	0
Cc1cccc(N2CC(C(=O)Nc3nnc(SCC(=O)N4CCOCC4)s3)CC2=O)c1 (stereo unspecified)	0	-36	1	0	0
CCOc1ccc(C=NNc2ccc(S(=O)(=O)Nc3ccccc3C(=O)O)cc2[N+](=O)[O-])cc1	38	·	40	5	-6
CN(Cc1ccccc1)C(=O)c1cccc(NC(=O)Cc2ccc(NC(=O)C3CCN(C(=O)c4ccccc4)CC3)cc2)c1	0	·	-3	1	·
